Measurements: the supplement of paper PMC6411743
± gives the standard deviation of the averaged measurements. Targets with the largest changes are over-represented here; the source holds about 6,500 in all.

Compound: Nc1ncnc2c1ncn2[C@@H]1O[C@H](COP(=O)(O)OP(=O)(O)OP(=O)(O)O)[C@@H](O)[C@H]1O [adenosine triphosphate]
Test: NP40-soluble protein abundance relative to vehicle (solubility fold change) (ratio); higher = more soluble protein in presence of ATP
In short: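 Jurkat crude lysate (Dounce-homogenised) was treated with eight concentrations from 0.1 to 10 mM for 10 min at room temperature, then 3 min at 37 °C. It was solubilised with 0.8% NP40 and benzonase (60 min, 4 °C) and ultracentrifuged, and the supernatant was TMT-labelled for LC-MS/MS. Intensities were vsn-normalised, and the value is the fold change against the NP40-processed vehicle per replicate, from three independent experiments.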

Chain of UniProt Q16629 (Q16629 whole entry, one chain of several): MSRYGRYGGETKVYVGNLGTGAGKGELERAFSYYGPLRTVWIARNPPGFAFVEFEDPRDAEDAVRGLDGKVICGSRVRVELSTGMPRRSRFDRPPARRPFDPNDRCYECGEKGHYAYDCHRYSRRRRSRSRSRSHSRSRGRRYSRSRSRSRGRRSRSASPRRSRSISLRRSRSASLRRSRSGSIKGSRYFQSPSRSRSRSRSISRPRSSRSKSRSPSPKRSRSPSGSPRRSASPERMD
Chain of UniProt P56556 (P56556 whole entry, one chain of several): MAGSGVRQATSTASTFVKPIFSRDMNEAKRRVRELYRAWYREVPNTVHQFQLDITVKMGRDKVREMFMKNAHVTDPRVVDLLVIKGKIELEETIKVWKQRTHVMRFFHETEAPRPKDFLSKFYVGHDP
Chain of UniProt O43257 (O43257 whole entry): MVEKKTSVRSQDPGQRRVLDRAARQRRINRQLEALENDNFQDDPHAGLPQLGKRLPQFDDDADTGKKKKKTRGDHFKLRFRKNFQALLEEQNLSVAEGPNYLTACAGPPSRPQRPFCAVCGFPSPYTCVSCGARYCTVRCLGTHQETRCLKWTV
Chain of UniProt P01130 (P01130 whole entry, one chain of several): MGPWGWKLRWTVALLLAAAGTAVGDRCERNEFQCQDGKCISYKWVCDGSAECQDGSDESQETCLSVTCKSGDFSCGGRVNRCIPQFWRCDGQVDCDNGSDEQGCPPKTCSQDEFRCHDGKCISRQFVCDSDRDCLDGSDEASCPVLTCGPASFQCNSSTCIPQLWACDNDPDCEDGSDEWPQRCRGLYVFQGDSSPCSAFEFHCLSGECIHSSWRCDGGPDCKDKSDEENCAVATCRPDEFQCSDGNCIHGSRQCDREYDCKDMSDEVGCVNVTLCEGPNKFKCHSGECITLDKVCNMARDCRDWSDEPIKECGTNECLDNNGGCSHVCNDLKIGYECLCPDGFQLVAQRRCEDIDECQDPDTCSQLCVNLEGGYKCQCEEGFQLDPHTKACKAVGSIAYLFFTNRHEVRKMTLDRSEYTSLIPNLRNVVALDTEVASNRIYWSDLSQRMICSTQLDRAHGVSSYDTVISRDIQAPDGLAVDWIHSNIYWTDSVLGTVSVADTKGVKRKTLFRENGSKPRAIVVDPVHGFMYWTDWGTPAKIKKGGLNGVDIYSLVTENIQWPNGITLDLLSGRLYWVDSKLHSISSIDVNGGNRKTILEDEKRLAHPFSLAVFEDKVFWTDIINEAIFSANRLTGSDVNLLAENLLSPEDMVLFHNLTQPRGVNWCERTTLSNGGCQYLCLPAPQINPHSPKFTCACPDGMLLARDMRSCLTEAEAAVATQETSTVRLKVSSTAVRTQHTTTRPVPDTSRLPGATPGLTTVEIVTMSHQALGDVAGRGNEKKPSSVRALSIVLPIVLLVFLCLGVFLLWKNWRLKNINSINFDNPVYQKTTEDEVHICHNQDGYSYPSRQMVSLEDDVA
Chain of UniProt O14776 (O14776 whole entry): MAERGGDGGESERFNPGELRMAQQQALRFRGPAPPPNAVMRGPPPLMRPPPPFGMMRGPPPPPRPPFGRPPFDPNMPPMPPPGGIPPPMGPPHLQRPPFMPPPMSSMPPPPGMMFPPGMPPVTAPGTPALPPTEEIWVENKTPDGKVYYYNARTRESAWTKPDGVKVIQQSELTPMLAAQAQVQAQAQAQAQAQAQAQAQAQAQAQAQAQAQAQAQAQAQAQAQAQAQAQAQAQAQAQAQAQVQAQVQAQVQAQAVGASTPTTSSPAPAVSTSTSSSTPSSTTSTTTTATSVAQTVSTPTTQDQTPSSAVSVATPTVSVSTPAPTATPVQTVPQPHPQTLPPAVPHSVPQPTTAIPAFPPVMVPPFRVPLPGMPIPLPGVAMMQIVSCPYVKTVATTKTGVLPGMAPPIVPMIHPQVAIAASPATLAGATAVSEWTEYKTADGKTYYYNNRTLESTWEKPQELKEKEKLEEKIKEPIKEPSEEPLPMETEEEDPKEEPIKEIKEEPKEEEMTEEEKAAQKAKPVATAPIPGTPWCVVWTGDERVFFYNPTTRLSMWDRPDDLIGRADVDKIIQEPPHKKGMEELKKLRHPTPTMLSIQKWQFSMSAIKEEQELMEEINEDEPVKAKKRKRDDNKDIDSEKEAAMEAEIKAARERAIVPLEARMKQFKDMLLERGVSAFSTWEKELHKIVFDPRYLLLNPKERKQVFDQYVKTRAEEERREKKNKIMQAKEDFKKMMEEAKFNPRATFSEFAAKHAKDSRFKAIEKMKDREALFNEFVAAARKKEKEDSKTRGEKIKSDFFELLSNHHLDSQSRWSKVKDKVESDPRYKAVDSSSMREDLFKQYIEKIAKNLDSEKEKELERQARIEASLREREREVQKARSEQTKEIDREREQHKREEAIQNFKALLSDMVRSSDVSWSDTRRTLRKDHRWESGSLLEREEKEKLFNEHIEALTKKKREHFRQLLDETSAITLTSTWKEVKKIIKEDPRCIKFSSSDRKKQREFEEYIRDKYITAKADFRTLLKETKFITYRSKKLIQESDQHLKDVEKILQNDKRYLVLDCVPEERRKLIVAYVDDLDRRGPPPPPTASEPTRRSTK
Chain of UniProt Q9GZN1 (Q9GZN1 whole entry, one chain of several): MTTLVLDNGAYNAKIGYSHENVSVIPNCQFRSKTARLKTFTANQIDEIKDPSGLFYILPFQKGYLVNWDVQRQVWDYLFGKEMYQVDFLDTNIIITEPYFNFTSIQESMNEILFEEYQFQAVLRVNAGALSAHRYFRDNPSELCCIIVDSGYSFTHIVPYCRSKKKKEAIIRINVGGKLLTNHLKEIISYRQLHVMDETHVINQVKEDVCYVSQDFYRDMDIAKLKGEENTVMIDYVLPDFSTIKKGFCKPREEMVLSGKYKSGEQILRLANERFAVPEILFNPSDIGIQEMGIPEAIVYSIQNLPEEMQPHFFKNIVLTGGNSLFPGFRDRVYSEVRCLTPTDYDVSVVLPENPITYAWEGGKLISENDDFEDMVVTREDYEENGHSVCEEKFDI
Chain of UniProt Q9BV68 (Q9BV68 whole entry, one chain of several): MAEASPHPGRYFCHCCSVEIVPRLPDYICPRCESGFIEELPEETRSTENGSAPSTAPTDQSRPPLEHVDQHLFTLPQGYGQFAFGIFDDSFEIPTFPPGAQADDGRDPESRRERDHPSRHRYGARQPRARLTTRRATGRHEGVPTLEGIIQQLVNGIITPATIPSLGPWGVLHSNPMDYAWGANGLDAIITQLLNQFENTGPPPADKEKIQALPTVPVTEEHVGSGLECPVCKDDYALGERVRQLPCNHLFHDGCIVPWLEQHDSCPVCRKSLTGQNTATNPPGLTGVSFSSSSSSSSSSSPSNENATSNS
Chain of UniProt Q9BPX6 (Q9BPX6 whole entry, one chain of several): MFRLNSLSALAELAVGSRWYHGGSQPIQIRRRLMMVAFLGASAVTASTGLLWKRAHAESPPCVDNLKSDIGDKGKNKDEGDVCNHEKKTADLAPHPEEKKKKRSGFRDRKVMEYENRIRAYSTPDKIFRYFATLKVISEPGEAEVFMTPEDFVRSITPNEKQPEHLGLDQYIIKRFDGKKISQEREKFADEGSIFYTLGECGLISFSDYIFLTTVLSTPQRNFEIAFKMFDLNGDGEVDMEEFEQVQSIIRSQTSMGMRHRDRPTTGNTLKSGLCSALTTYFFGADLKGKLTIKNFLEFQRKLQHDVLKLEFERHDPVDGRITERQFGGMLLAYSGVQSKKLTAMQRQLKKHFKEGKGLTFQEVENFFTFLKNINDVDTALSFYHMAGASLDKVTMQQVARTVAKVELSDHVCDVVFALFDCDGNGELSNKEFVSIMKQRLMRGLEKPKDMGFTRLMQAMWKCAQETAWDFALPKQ
Chain of UniProt Q8WV92 (Q8WV92 whole entry, one chain of several): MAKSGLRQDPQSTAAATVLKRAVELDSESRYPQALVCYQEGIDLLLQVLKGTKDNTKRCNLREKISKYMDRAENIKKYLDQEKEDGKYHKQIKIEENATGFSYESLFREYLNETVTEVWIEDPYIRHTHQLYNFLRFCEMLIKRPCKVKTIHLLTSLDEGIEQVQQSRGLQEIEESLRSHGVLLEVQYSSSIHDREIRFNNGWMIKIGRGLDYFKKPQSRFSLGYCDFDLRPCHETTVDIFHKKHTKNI
Chain of UniProt O14524 (O14524 whole entry): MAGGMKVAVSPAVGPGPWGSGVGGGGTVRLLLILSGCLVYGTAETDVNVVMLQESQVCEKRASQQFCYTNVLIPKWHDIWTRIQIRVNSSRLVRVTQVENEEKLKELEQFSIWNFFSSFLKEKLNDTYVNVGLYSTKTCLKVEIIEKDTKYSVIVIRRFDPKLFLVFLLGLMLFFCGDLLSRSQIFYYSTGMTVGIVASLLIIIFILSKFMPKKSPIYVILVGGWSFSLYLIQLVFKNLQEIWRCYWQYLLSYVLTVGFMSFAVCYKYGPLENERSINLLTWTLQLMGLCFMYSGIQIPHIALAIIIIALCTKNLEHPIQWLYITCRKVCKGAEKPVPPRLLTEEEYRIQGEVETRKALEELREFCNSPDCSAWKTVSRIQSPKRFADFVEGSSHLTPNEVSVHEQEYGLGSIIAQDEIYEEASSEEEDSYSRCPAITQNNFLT
Chain of UniProt O00635 (O00635 whole entry): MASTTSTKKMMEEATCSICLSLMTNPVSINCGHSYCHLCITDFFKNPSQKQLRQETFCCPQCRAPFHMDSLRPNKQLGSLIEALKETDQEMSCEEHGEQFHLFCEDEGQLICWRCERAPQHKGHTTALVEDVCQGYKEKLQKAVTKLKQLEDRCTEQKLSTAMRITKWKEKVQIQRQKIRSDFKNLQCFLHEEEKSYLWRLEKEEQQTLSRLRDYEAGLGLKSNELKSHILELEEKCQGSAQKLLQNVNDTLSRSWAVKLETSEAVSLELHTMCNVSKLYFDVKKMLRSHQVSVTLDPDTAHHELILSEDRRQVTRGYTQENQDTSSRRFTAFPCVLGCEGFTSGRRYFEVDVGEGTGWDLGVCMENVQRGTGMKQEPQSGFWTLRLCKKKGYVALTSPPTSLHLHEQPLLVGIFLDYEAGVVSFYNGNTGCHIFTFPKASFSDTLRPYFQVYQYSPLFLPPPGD

Target	NP40-soluble protein abundance (concentration: 1mM)	NP40-soluble protein abundance (concentration: 2mM)	NP40-soluble protein abundance (concentration: 4mM)	NP40-soluble protein abundance (concentration: 6mM)	NP40-soluble protein abundance (concentration: 8mM)	NP40-soluble protein abundance (concentration: 10mM)
A0A0B4J1Z1|C9JAB2|Q16629|Q16629-2|Q16629-3|Q16629-4 (UniProt Q16629)	1.7 ± 0.28	1.77 ± 0.28	1.89 ± 0.28	2.04 ± 0.31	1.98 ± 0.38	2.09 ± 0.36
DNAJC13 (UniProt O75165)	1.15 ± 0.024	1.29 ± 0.095	1.3 ± 0.043	1.35 ± 0.12	1.68 ± 0.12	1.73 ± 0.22
F5H527|Q76I76 (UniProt Q76I76)	0.984 ± 0.012	1 ± 0.016	0.993 ± 0.03	0.997 ± 0.013	0.978 ± 0.037	0.995 ± 0.062
DHX15 (UniProt O43143)	1.25 ± 0.079	1.24 ± 0.071	1.24 ± 0.079	1.24 ± 0.1	1.33 ± 0.074	1.29 ± 0.044
UniProt A0FGR8-2|H7BXI1|A0FGR8-6	1 ± 0.026	1.02 ± 0.025	1.02 ± 0.015	0.997 ± 0.052	1.02 ± 0.03	1.02 ± 0.047
H0YM92|J3KMZ9|P01130|P01130-5|H0YMD1|P01130-4 (UniProt P01130)	0.962 ± 0.026	0.977 ± 0.016	0.981 ± 0.023	0.966 ± 0.029	0.9771 ± 0.0072	0.987 ± 0.016
ZNHIT1 (UniProt O43257)	1.12 ± 0.047	1.16 ± 0.012	1.27 ± 0.042	1.3 ± 0.037	1.16 ± 0.037	1.19 ± 0.073
B7ZC38|Q9NR46 (UniProt Q9NR46)	0.993 ± 0.015	0.977 ± 0.029	0.98 ± 0.033	0.981 ± 0.021	0.988 ± 0.056	0.936 ± 0.039
K7EK70|Q49A26 (UniProt Q49A26)	1.18 ± 0.095	1.25 ± 0.1	1.38 ± 0.1	1.45 ± 0.083	1.57 ± 0.16	1.76 ± 0.081
F8WCD0|Q8NC42 (UniProt Q8NC42)	0.964 ± 0.023	0.992 ± 0.013	1.08 ± 0.076	1.03 ± 0.029	0.945 ± 0.021	1 ± 0.076
UniProt O15169|O15169-2	1.05 ± 0.17	0.887 ± 0.14	0.982 ± 0.19	1.07 ± 0.18	1 ± 0.047	1.15 ± 0.21
F8W057|Q9GZN1|Q9GZN1-2 (UniProt Q9GZN1)	1.07 ± 0.034	1.11 ± 0.034	1.1 ± 0.065	1.03 ± 0.089	1.2 ± 0.028	1.17 ± 0.089
B0QY89|Q9Y262 (UniProt Q9Y262)	1.09 ± 0.093	1.25 ± 0.15	1.23 ± 0.075	1.35 ± 0.072	1.6 ± 0.1	1.7 ± 0.12
B1AK44|Q9UI95 (UniProt Q9UI95)	0.999 ± 0.022	0.937 ± 0.037	0.978 ± 0.024	1.01 ± 0.087	1.05 ± 0.086	0.993 ± 0.059
K7EIY6|Q9BV68-2 (UniProt Q9BV68)	1 ± 0.15	0.967 ± 0.095	0.991 ± 0.11	1 ± 0.1	0.969 ± 0.034	0.92 ± 0.11
UniProt A7KAX9|A7KAX9-2	0.937 ± 0.054	0.91 ± 0.046	0.908 ± 0.0074	0.907 ± 0.024	0.904 ± 0.04	0.941 ± 0.018
UniProt E9PSI1	0.9713 ± 0.0047	0.986 ± 0.015	0.981 ± 0.015	0.939 ± 0.037	0.958 ± 0.044	0.96 ± 0.04
URB1 (UniProt O60287)	1.29 ± 0.067	1.41 ± 0.043	1.65 ± 0.057	1.7 ± 0.12	1.94 ± 0.12	2.15 ± 0.084
A0A0U1RRK1|F6XEV2|Q9BPX6|Q9BPX6-3|Q9BPX6-2 (UniProt Q9BPX6)	1.01 ± 0.073	1.01 ± 0.045	1.04 ± 0.038	1.05 ± 0.067	1.07 ± 0.066	1.08 ± 0.058
A0A0A0MTB8|Q8NI36 (UniProt Q8NI36)	1.21 ± 0.057	1.37 ± 0.057	1.68 ± 0.13	1.86 ± 0.23	2.12 ± 0.14	2.17 ± 0.17
TRIM38 (UniProt O00635)	0.949 ± 0.053	1 ± 0.018	0.988 ± 0.041	0.955 ± 0.046	0.986 ± 0.034	0.993 ± 0.045
A0A0A0MSV9|A0A0G2JH37|A0A0G2JKZ1|A2AB90|O15533|O15533-2|O15533-3 (UniProt O15533)	1.04 ± 0.066	1.02 ± 0.067	0.986 ± 0.028	0.968 ± 0.047	0.99 ± 0.085	0.984 ± 0.088
J3KPF0 (UniProt Q9Y4D8)	1.08 ± 0.036	1.04 ± 0.068	1.05 ± 0.025	1.01 ± 0.1	1.02 ± 0.08	1 ± 0.044
B7ZBK4|Q92664 (UniProt Q92664)	1.02 ± 0.021	1.03 ± 0.035	1 ± 0.042	0.9904 ± 0.0034	0.989 ± 0.026	0.976 ± 0.053
I3L0L6|Q9H6Y7 (UniProt Q9H6Y7)	0.901 ± 0.033	0.93 ± 0.016	0.896 ± 0.051	0.962 ± 0.064	0.921 ± 0.066	0.864 ± 0.065
A0A0C4DGS0|P56556 (UniProt P56556)	0.969 ± 0.066	0.922 ± 0.055	0.901 ± 0.046	0.875 ± 0.066	0.926 ± 0.053	0.909 ± 0.031
H7C3Q6|Q8WV92|B8ZZL5 (UniProt Q8WV92)	1.85 ± 0.55	1.9 ± 0.66	1.92 ± 0.67	1.9 ± 0.76	1.97 ± 0.67	1.94 ± 0.67
E9PEN0|Q8WYH8|Q8WYH8-2 (UniProt Q8WYH8)	1.15 ± 0.2	1.3 ± 0.29	1.36 ± 0.18	1.5 ± 0.16	1.85 ± 0.6	1.86 ± 0.39
UniProt O14776|O14776-2	0.972 ± 0.011	0.9735 ± 0.0036	0.959 ± 0.024	1.03 ± 0.021	1.01 ± 0.024	1.02 ± 0.013
UniProt O14524	0.824 ± 0.11	0.887 ± 0.1	0.841 ± 0.017	0.899 ± 0.066	0.872 ± 0.029	0.896 ± 0.036
